In PubChem BioAssay AID2060323 (National Center for Advancing Translational Sciences (NCATS), 2025) one finds Potency data, which are given here for 14 compounds.

Structures are written as SMILES. Records with an inconclusive call do not appear. Entries that show only a call come without a potency. Active and inactive are the calls of the source. Calls follow the shape of the dose curve; as a rule, active = well fitted activation curve with a large enough effect; inconclusive = small, poorly fitted or top-dose-only effect; inactive = no such curve, though single readings can be large or run the other way.

The target in the assay is Cellular tumor antigen p53 (Homo sapiens) (UniProt P04637). Kind of assay: Confirmatory qHTS for small molecule compounds that upregulate eGFP-tagged delta133p53alpha (in C-terminal) cells. Particulars: delta133p53alpha-eGFP (C-terminal) reporter cells, GFP fluorescence upregulation; series mostly up to 57.5 µM. The source says: Assay Development and Screening Technology
Sequence of Cellular tumor antigen p53 (Homo sapiens) (P04637 whole entry, looked up): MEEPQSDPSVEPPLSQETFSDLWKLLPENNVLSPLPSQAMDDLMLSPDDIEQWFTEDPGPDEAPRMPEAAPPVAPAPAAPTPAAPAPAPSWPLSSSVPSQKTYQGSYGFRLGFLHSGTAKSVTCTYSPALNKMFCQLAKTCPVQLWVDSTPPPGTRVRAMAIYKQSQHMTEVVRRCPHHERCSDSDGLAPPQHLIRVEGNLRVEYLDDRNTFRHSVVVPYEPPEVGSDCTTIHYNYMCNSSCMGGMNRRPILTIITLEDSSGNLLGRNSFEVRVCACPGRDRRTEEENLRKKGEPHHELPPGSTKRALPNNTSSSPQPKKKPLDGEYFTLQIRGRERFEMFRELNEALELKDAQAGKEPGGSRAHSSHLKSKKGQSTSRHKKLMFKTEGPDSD
National Center for Advancing Translational Sciences (NCATS),
National Institute of Health (NIH), Rockville, Maryland
Cellular senescence (CS) is one of the hallmarks of aging and age-related diseases. Senescent cells are characterized by an irreversible growth arrest, an increase in senescence-associated beta-galactosidase (SA-beta-gal) activity and p16INK4a expression, an activation of the DNA damage response pathways, and the emergence of a senescence-associated secretory phenotype (SASP).
Delta133p53alpha, a human/primate-specific p53 protein isoform, delays or inhibits the induction of CS and SASP in various types of human cells, including progeria-derived fibroblasts, primary normal astrocytes, and CD8+ T lymphocytes. Induction of delta133p53alpha with small molecule compounds may provide therapeutic opportunities for inhibition of senescence/SASP-associated pathologies in progeria syndromes, astrocyte-mediated neuroprotection in neurodegenerative diseases, and possibly prevention and treatment of a wider range of senescence- and aging-associated diseases.
Here we report the development and validation of a cell-based quantitative high throughput screening (qHTS) assay in 1,536-well format. This qHTS assay uses the NCI-H358 cell line with doxycycline-inducible expression of enhanced green fluorescent protein (eGFP)-tagged delta133p53alpha, which allows efficient and highly quantitative measurement of the protein levels.
PROTOCOL TABLE (as described by Inglese J, Shamu CE and Guy RK. 2007)
SEQUENCE No. (e.g., 1, 2, 3, etc.); […] (e.g., Cells, Incubation, Reagent, etc.); VALUE; DESCRIPTION.
1; Cells; 4uL; 800 doxycycline treated cells / well in doxycycline-free media, 1536-well black, clear-bottom low base Aurora microplates.
2; Compounds; 23 nL; Kalypsis pin tool (Wako) equipped with 1536-well pin heads, 5-azacytidine positive control.
3; Incubation; 24 hr; 37C, 5% CO2; 95% relative humidity.
4; Aspiration; 1x; BioTek EL406 washer dispenser (Agilent).
5; Fixing; 3.5% paraformaldehyde, BioTek EL406 washer dispenser (Agilent).
6; Washing; 1x PBS; BioTek EL406 washer dispenser (Agilent).
7; Nuclei staining; 1:1000 dilution of Hoechst 33342 (Thermofisher), BioTek EL406 washer dispenser (Agilent).
8; Incubation; 20 min; in the dark at room temperature.
9; Washing; 2x, 1x PBS (ThermoFisher), BioTek EL406 washer dispenser (Agilent).
10; Reagent; 10 uL; 1x PBS per well, sealed with clear adhesive tape.
11; Detection; Fluorescence, Acumen eX3 laser scanning cytometer (STP Labtech), GFP filters […].
NOTES (numbers refer to sequence numbers above).
1. NCI-H358 cells expressing eGFP-tagged delta133p53alpha were grown in T75 culture flasks and treated with doxycycline for 24h, at 10 ng/ml for eGFP-D133p53a cells (N-terminal cell) and 100 ng/ml for D133p53a-eGFP cells (C-terminal cells). Cells were trypsinized, counted using a Counted 3 Automated Cell Counter (Thermo Fisher), and diluted to a concentration of 200,000 cells/ml. A Multidrop Combi Reagent Dispenser (ThermoFisher) was used to dispense 800 cells/well in […] of doxycycline-free media, into 1536-well black/clear bottom low base plates (AuroraMicroplates).
2. After plating cells, 23 nl of compound library, DMSO vehicle control or positive control (5-azacytidine) were transferred by Pin Tool (Wako). The plate map layout was the same for each plate: (column 1) non-doxycycline treated cells + DMSO vehicle control; (column 2) doxycycline treated cells + DMSO vehicle control baseline; (column 3) doxycycline treated cells + positive control 57.5 uM final concentration 5-azacytidine; (column 4) doxycycline treated cells + serial dilution of 5-azacytidine, 16-point 1:2 titration spanning 1.8 nM to […] final concentration; (columns 5-48) doxycycline treated cells + titration of library compounds.
3. Cells were incubated at 37 °C, 5 % CO2, 95% RH with breathable metal lid for 24h.
4-10. […]
On the technique in general: Quantitative high-throughput screening tests each substance at several concentrations.
For the compound `CC(=O)[C@H]1CC[C@H]2[C@@H]3CC[C@H]4C[C@](C)(O)CC[C@]4(C)[C@H]3CC[C@]12C`, the Potency result is “inactive”.
In the case of `CC[C@@]1(O)C(=O)OCc2c1cc1n(c2=O)Cc2cc3ccccc3nc2-1` it was 1.72 µM (active); in that of `CP(=O)(O)C1=CCNCC1`, “inactive”.
The same measure for `CC1(C(=O)O)C2CCC(O2)C1(C)C(=O)O` (centres undefined): “inactive”; for `CCn1cnc2c(Nc3cccc(Cl)c3)nc(N[C@@H]3CCCC[C@@H]3N)nc21`: 9.68 µM (active).
In the case of `N[C@H](CCCCCP(=O)(O)O)C(=O)O` it was “inactive”; in that of `Cc1c2ccncc2c(C)c2c1[nH]c1ccccc12`, 3.06 µM (active).
On to `c1ccc2c(c1)OCC(C1=NCCN1)O2` (centres undefined), for which the Potency result was “inactive”.
The same measure for `C[C@]12Cc3cn4c(nc3C=C1CCC1C2CC[C@@]2(C)[C@H]1CC[C@@]2(O)C#N)nc1ccccc14` (some centres undefined): 19.3 µM (active).
`O=C1/C(=C\c2ccccc2)C[C@@]2(O)[C@H]3Cc4ccc(O)c5c4[C@@]2(CCN3CC2CC2)[C@H]1O5`: the Potency was 15.3 µM (active).
On to `CC1=NN=C(c2ccc(N)cc2)c2cc3c(cc2C1)OCO3`, for which the Potency was 34.3 µM (active).
Turning to `CCS(=O)(=O)Nc1cccc(C(=C2CCCCC2)c2cnc[nH]2)c1`, the Potency result was “inactive”.
The same measure for `c1ccc2c(c1)[I+]c1ccccc1-2`: 19.3 µM (active).
For the compound `CN1C2CCC1CC(OC(c1ccccc1)c1ccccc1N)C2` (centres undefined), the Potency entry is “inactive”.
